Screening results as filed in PubChem BioAssay.
The entries come from a sample that favours hits as a whole.
TTR transcr act: TTR transcription activators in neuroblastoma reporter cells, primary screen, cell-based, luminescence, SH-SY5Y, TTR promoter Gaussia luciferase. AID 1117267, 2014. 100% = recombinant luciferase protein wells. activation, % at 16.7 µM. actives 1.3% (n = 92,000);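 active means activation above the mean of all tested compounds plus 3 SD, cut at about 9.5% in these data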;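 further: cells exposed to compounds for one day before reading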
HuH7 TTR inh: TTR promoter reporter inhibitors in hepatoma cells, counter-screen for TTR transcription activator project, cell-based, luminescence, HuH7 hepatoma; shares compounds with TTR transcr act; HuH7 TTR promoter-Gaussia luciferase reporter; inhibition, % at 16.7 µM; actives 4% (n = 1,100);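 active means average inhibition above the solvent-only control wells' mean plus 3 SD, cut at about 15% in these data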;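 further: inhibitors lower well luminescence so higher value means more inhibition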
TTR up confirm: TTR transcription activators, retest, confirmation, cell-based, luminescence, SH-SY5Y, triplicate. SHSY5Y TTR promoter Gaussia luciferase; 100% = purified Lucia enzyme wells, no cells. shares compounds with TTR transcr act. activation, % at 16.7 µM. 1,100 tested, under 10 active;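 active means mean activation above a set limit taken from the earlier primary screen, cut at about 11% in these data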
A number is an active result; n = inactive; x = no result given.

SMILES | TTR transcr act | HuH7 TTR inh | TTR up confirm
CCOC(=O)[C@]12CCCC=C1N(Cc1ccc(OC)cc1)C(=O)[C@@H]2CC(=O)N1CCN(C(=O)C2CC2)CC1 | n | x | x
O=C(Cn1c(=O)c2cccn2c2cccnc21)NCCCN1CCN(c2ccc(Cl)cc2)CC1 | n | x | x
CC(C)(C)C1=Nn2c(nnc2C2CCCCC2)SC1 | n | x | x
COc1ccccc1NC(=O)O[C@@H]1CC[C@@]23CCCN2C(=O)CCC[C@H]3C1 | n | x | x
COC(=O)c1cc(S(=O)(=O)NCc2cccc(Br)c2)c[nH]1 | n | x | x
CC(=O)C1CCC2C3CCC4CC(=O)CCC4(C)C3C(O)CC12C (stereo not drawn) | 10 | n | n
O=C1CN(C(=O)OCc2ccccc2)c2ccccc2N1 | 14 | n | n
CCC[C@H]1[C@H](N)CC[C@@]23CCCN2C(=O)CCC[C@@H]13 | n | x | x
O=C(NC(=O)c1ccccc1Cl)Nc1ccc(-c2cnco2)cc1 | n | x | x
CCc1ccccc1NC(=O)CN(C)C(=O)COC(=O)c1ccco1 | n | x | x
Cc1ccc(C)c(SCC(=O)NNC(=O)c2csc(N3CCOCC3)n2)c1 | 30.9 | n | n
CCOC(=O)CCCCCC(=O)Nc1ccc2c(c1)C(=O)N([C@@H](C)CO)C[C@H](C)[C@H](CN(C)C(=O)c1ccccc1)OCCCC[C@H](C)O2 | n | x | x
C/C(=N\Nc1ncc(Br)cn1)c1cccc([N+](=O)[O-])c1 | 14 | 21 | n
COC(=O)[C@]12C[C@H](CC(=O)N3CCN(C(=O)C4CC4)CC3)C(=O)N(CCC3=CCCCC3)C1=C[C@H](C1CCCC1)O[C@@H]2C | n | x | x
